Source: PubChem
A selection: hits, their analogues and other compounds. The true share with any hit is near 12%.
TDP1 inh: TDP1 (human) enzyme inhibition | 350,000 tested, 0.28% active | recombinant TDP1, AlphaScreen DNA substrate cleavage | Q9NUW8 | AID 485290 | Potency, µM (titrated, usually from 130 µM), usual class: inhibitors; further: nearly all actives have a fitted effect of over 40% in size
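Compounds were preincubated with Tdp1 (1 nM final) for 15 min at room temperature before substrate (15 nM final) started a 5 min reaction; beads (10 ug/ml final) were then added for 10 min before AlphaScreen detection.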
HP1b chromo inh: inhibitors of HP1-beta chromodomain binding to methylated histone tails | P83916 | AlphaScreen HP1-beta / biotin-H3K9me3 peptide binding | Potency, µM (highest dose often 114 µM), most hits filed as inhibitors | 390,000 tested, 0.56% active; further: nearly all actives have a fitted effect of over 70% in size
Target sequence (P83916 whole entry, looked up): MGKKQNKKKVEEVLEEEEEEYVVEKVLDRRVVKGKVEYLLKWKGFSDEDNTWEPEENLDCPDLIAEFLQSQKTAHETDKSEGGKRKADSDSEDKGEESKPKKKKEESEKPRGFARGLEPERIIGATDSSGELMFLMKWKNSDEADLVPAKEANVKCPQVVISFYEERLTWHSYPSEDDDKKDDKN
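Compound inhibition of the preformed complex between 50 nM HP1-beta and 50 nM biotinylated H3K9me3 peptide was read by AlphaScreen. Buffer was PBS pH 7.4 with 0.01% Tween-20. Incubations ran 30 min at room temperature, with 10 ug/mL donor/acceptor beads.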
G9a inh: G9a (human) methyltransferase inhibition | G9a H3K9 monomethylation, AlphaScreen, 2 h | Potency, µM (highest dose often 102 µM), most hits filed as inhibitors | 350,000 tested, 8.8% active | AID 504332; further: nearly all actives have a fitted effect of over 75% in size
Target sequence (Q96KQ7 913-1193 limits assumed): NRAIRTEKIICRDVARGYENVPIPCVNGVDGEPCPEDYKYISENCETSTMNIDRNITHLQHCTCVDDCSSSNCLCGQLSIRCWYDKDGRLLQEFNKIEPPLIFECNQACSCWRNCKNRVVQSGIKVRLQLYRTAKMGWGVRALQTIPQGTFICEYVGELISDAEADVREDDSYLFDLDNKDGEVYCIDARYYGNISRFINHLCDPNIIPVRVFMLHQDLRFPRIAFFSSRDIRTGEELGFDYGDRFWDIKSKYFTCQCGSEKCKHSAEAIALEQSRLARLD
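Signal arises when biotinylated H3K9 peptide, once monomethylated, bridges streptavidin donor and antibody-captured acceptor beads. Enzyme at 20 nM was preincubated 15 min with test compounds; peptide 500 nM and SAM 20 uM then reacted for 2 h.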
BAZ2B block: BAZ2B (human) inhibition; AlphaScreen BAZ2B-H3K14Ac peptide displacement; Potency, µM (highest dose often 114 µM), hits mostly inhibitors; 360,000 tested, 4.4% active; AID 504333; further: nearly all actives have a fitted effect of over 60% in size
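AlphaScreen displacement: compounds (up to 110uM) incubated 30 min at room temperature with a preformed 50 nM BAZ2B/50 nM biotinylated H3K14Ac peptide complex in PBS pH 7.4 with Tween-20. Donor and acceptor beads at 10 ug/mL final added, 20 min light-protected before reading.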
Sfp inh: Sfp phosphopantetheinyl transferase inhibition. Q9F4F7. Biochemical Sfp PPTase activity, qHTS. Potency, µM, usual class: inhibitors. 310,000 tested, 3.5% active. AID 1490;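 further: the enzyme is Sfp with the accession as filed and its product quenches rhodamine fluorescence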
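Buffer: 50 mM Hepes-Na pH 7.6, 10 mM MgCl2, 0.01% Nonidet P-40, 0.01% BSA. Enzyme 15 nM, pre-exposed to compound 15 min; substrates then added and fluorescence change tracked over 30 min.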
JMJD2A Tudor inh: inhibitors of human JMJD2A Tudor domain; AID 504339; 390,000 tested, 4.4% active; AlphaScreen JMJD2A-Tudor / H3K4me3 peptide binding; Potency, µM (top dose mostly 114 µM), most hits filed as inhibitors; O75164; further: nearly all actives have a fitted effect of over 50% in size
Hits are given with their value; - = inactive; ? = inconclusive; . = no result shown; [ ] = dose if it differs, or a comment. The call rests on the fitted dose curve; in most records, active means well fitted curve in the direction sought with a large enough effect; inconclusive means small, poorly fitted or top-dose-only effect, or another doubt; inactive means no such curve, though single readings can be large; an effect the other way counts as inactive or inconclusive.

SMILES	TDP1 inh	HP1b chromo inh	G9a inh	BAZ2B block	Sfp inh	JMJD2A Tudor inh
CC(=O)N1N=C(c2ccc(C)o2)CC1c1cccc(F)c1 (stereo not given)	-	?	.	-	39.8µM	-
O=C(CN1C(=O)CCC1=O)NNc1ccc2ccccc2c1	-	-	8.9µM	-	-	-
N#C/C(=C/c1ccco1)c1nc2ccccc2s1	-	-	?	-	-	-
Cc1cc(NC(=O)CN(C)CCOc2ccccc2)ccc1Br	.	?	-	35µM	-	0.79µM
Cc1nc2ccc(S(=O)(=O)N3CCCCC3)cc2s1	.	-	-	-	-	-
C/C(=N\Nc1ccccc1)c1cc2ccccc2oc1=O	-	-	35µM	-	-	?
Cc1ccc(C(=O)OCC(=O)NC2CCCC(C)C2C)cc1S(=O)(=O)N1CCCCC1 (stereo not given)	-	-	-[12.7 µM]	-	.	-
Cc1ccnc(NC(=O)CS(=O)(=O)c2ccccc2)c1	-	-	-	-	-	-
O=C(c1ccccc1Cl)N1CCN(S(=O)(=O)c2cccs2)CC1	-	-	-	-	-	-
CCOC(=O)C1=C(O)c2ccccc2C(=O)/C1=C\c1ccc(C)cc1	-	35µM	2.5µM	20µM	11µM	40µM
O=c1c2ccccc2nnn1CSc1nnc(-c2cccnc2)n1-c1ccccc1F	-	-	50.1µM	-	-	-
CN1CCN(c2ccccc2NC(=O)c2ccc(-c3cccc([N+](=O)[O-])c3)o2)CC1	-	?	?	?	-	?
COc1cc(CCNC2=CC(=O)c3ncccc3C2=O)ccc1O	.	-	.	.	.	-
N=c1ccn(O)cc1CCc1ccccc1	.	-	.	.	.	-
CCCCC(=O)O[C@]1(C(=O)CO)[C@H](C)C[C@H]2[C@@H]3CCC4=CC(=O)C=C[C@]4(C)[C@@]3(F)[C@@H](O)C[C@@]21C	-	.	-	.	-	.
Cc1cccc(-c2nsc(SCC(=O)NCC3CCCO3)n2)c1 (stereo not given)	-	-	17.8µM	-	?	-
CCOC(=O)c1c(NC(=O)CSc2ccccc2C(=O)O)sc(C)c1C	-	-	-	50µM	-	-
C/C(=N\Nc1nccnc1Cl)c1ccc(O)cc1	.	-	-	-	?	-
NC(=O)CC[C@@H]1NC(=O)[C@H](CO)NC(=O)c2cc([N+](=O)[O-])cc(I)c2NCCC[C@@H](C(N)=O)NC(=O)[C@H](Cc2ccc(O)cc2)NC1=O	-	-	50µM	?	-	-
COc1ccc(Br)cc1/C=N/NC(=O)c1cc(Br)ccc1O	-	.	39.8µM	56.2µM	-	.
CC1=C(C#N)C(=O)NC(=O)/C1=C\c1ccc(-c2cc(C)c(C)cc2[N+](=O)[O-])o1	-	?	10µM	45µM	50µM	56µM
Cc1ccc(/C=c2\sc3nc(-c4ccco4)nn3c2=O)o1	-	22µM	18µM	50µM	25µM	-[11.4 µM]
COC(=O)CNC(=O)C(C)(C)Oc1ccc(Cl)cc1	-	-	-	-	-	-[11.4 µM]
CC(=O)Nc1nonc1NC(=O)CSC1=NCCS1	-	-	56µM	-	-	-
COc1ccccc1-c1cc(C(=O)Nc2ccccc2SC)no1	-	-	-[2.33 µM]	-	-	-
SMILES	TDP1 inh	HP1b chromo inh	G9a inh	BAZ2B block	Sfp inh	JMJD2A Tudor inh
Cc1ccnc(SCC(=O)c2cccc([N+](=O)[O-])c2)n1	-	-	22µM	-	50µM	-
CCCCN1C(=O)C(O)=C(C(C)=O)C1c1ccccc1[N+](=O)[O-] (stereo not given)	-	-	?	?	17.8µM	-
COc1cccc(-n2c(SCc3cc(=O)oc4cc(O)c(O)cc34)nc3ccccc3c2=O)c1	-	?	?	35.5µM	-	39.8µM
CC(=O)Nc1ccc(C2C(C)CCC3C(=O)N4C(CCC(C)[C@@H]4c4ccc(NC(C)=O)cc4)C(=O)N32)cc1 (stereo not given in full)	-[21 µM]	.	.	.	-	.
CC(C)(C)OC(=O)NCc1ccc(CNC(=O)c2[nH]cnc2C(=O)NCC(=O)OCc2ccccc2)cc1	.	-	-	-	-	-
COc1ccccc1NCc1ccc([N+](=O)[O-])s1	-	?	7.9µM	50µM	-	?
O=C(Nc1ccc2nc(-c3ccco3)c(-c3ccco3)nc2c1)N1CCCCCC1	.	15.8µM	5.01µM	11.2µM	14.1µM	12.6µM
COCCn1nnnc1C(c1cccc(C(F)(F)F)c1)N1CCN(Cc2ccccc2)CC1 (stereo not given)	-	-	50.1µM	?	-	-
Cc1cc(C)c2ccc(=O)n(CC(=O)N/N=C/c3ccccc3Cl)c2n1	-	-	-	-	-	-
O=C(N/N=C/c1ccccc1)C(O)c1ccccc1 (stereo not given)	.	-	-	-	-	-
Cc1nc(-c2ccccc2)sc1-c1n[nH]c(=S)n1C	-	-	3.5µM	79µM	-	10µM
CCOc1ccc(Nc2nc3cc(S(=O)(=O)N(CC)CC)ccc3o2)cc1	-	-	2.2µM	-	8.9µM	-
O=C(CC1C(=O)NCCN1CC(c1ccccc1)c1ccccc1)NC1CC1 (stereo not given)	.	-	44.7µM	-	-	-
Clc1cccc(-c2nc(-c3ccccn3)no2)c1	-	-	-	-	-	-[11.4 µM]
Cc1ccccc1N/N=C/c1sc(=O)n(Cc2cccc(C(=O)O)c2)c1Cl	.	-	-	45µM	?	10µM
N=C(N)SCc1cn(-c2ccccc2)nc1-c1ccc(Br)cc1	-	-	50µM	-	50µM	-
CCOc1ccc(-n2ccn(CC(=O)NCCc3ccccc3)c(=O)c2=O)cc1	.	-	-[0.501 µM]	-	.	-
Cc1ccc2c(ccc[n+]2CC(=O)c2ccccc2)c1	-	-	-	-	-	-
CC1CCC/C(=C\Nc2ccccc2C(=O)O)C1=O (stereo not given)	-	-	44.7µM	?	-	-
Cc1cc(C)nc(N(C#N)S(=O)(=O)c2ccc(Br)cc2)n1	-	.	-	?	-	.
COc1ccc(C(=O)N2CC(=O)Nc3ccc(C)cc3C2c2ccc(F)cc2)c(OC)c1 (stereo not given)	-	-	-	-	.	-
CCc1ccc(-n2c(=O)c3c4c(sc3n(CC(=O)c3ccc(Br)cc3)c2=O)CCC4)cc1	-	-	-	-	.	-
COCCn1c(SCC(=O)N2CCCCC2)nc2c(c1=O)SC(C)C2 (stereo not given)	-	-	-	-	-	-
Cc1cc2c(SCC(=O)Nc3cccc(O)c3)ncnc2s1	.	-	.	.	.	50.1µM
c1cnc2ccc3ncccc3c2c1	-	-	?	-	-	-[11.4 µM]
CCC1CCCCN1C(=O)COC(=O)c1cc(C)nc2ccccc12 (stereo not given)	-	-	-	-	.	-
C=CCN(CC=C)CCOc1cc(C)ccc1[N+](=O)[O-]	-	28µM	10µM	22µM	-	?
COc1ccc(NC(=O)C(=O)Nc2cccc3cccnc23)c(OC)c1	.	-	-[0.501 µM]	-	-	-
